In PubChem BioAssay (NCATS):
Records with an inconclusive call do not appear. Calls of active or inactive are those of the source. Calls follow the shape of the dose curve; as a rule, active = well fitted curve in the direction sought with a large enough effect; inconclusive = small, poorly fitted or top-dose-only effect, or another doubt; inactive = no such curve, though single readings can be large; an effect the other way counts as inactive or inconclusive. *1 amine or outer side, *2 acyl side, *3 side chain or, on linkers, in order; H or OH if unused. Where a SMILES comes first, the peptide text is derived from it. Bridges are numbered along the chain shown (N, C = ends). [ ]: non-standard residue; d: D form. The star is where a group is joined. ξ: configuration not given here. X10 = NC1=NCCC(C(N[*:1])C(=O)[*:2])N1; ΔAla(3-NHCONH2) = NC(=O)NC=C(N)C(=O)O; ξβ3hOrn = NCCCC(N)CC(=O)*; Dap = NC[CH](N)C(=O)O

What was measured:
[1] = NS1 protein of Zika virus - qHTS assay to identify small molecule inhibitors in human HEK 293 cells (AID 1347053);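 also: series mostly up to about 46 µM; plate controls were infected untreated cells for no effect and uninfected cells for full effect; nearly all actives have a fitted effect of over 55% in size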
Procedure, shortened: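 Readout was TR-FRET using paired anti-NS1 antibodies after 24 h infection of HEK 293 cells with ZIKV MR766 (MOI = 0.5). Compound preceded virus by 1 h; reduced signal reflects lower NS1 expression.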

[2] = qHTS of pediatric cancer cell lines to identify multiple opportunities for drug repurposing: Primary screen for TC32 cells (AID 1347089); also: % is scaled to controls: 0 for no effect and ±100 for the full control effect; nearly all actives have a fitted effect of over 60% in size
Procedure, shortened: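 TC32 cells, 500-1,000/well in growth medium, compound-treated 48 h at 37 °C; viability from CellTiter-Glo luminescence. Primary screen: MIPE 11-point (0.78 nM–46 µM final), NPC 8-point (0.59 nM–46 µM final); confirmatory at 11-point dilutions.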

[3] = qHTS of pediatric cancer cell lines to identify multiple opportunities for drug repurposing: Primary screen for DAOY cells (AID 1347090);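 also: series mostly up to about 46 µM; plate controls were DMSO for no effect and bortezomib for full effect; nearly all actives have a fitted effect of over 55% in size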
Procedure, shortened: (§1)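 Eight- or eleven-point concentration series, 48 h treatment at 37 degrees C in growth media; readout CellTiter-Glo luminescence. Potency and efficacy were taken from the concentration-response curves.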

[4] = qHTS of pediatric cancer cell lines to identify multiple opportunities for drug repurposing: Primary screen for SJ-GBM2 cells (AID 1347091);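 also: plate controls were DMSO neutral control for no effect and bortezomib for full effect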
Procedure, shortened: as §1

[5] = qHTS of pediatric cancer cell lines to identify multiple opportunities for drug repurposing: Primary screen for A673 cells (AID 1347092); also: % is scaled to controls: 0 for no effect and ±100 for the full control effect; nearly all actives have a fitted effect of over 45% in size
Procedure, shortened: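 A673 cells (500-1,000 cells/well) were treated 48 hours at 37 degrees C with compounds at 11-point (0.78 nM to 46 µM) or 8-point (0.59 nM to 46 µM) dilutions. Viability read by CellTiter-Glo luminescence; concentration-response curves fitted.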

CN(C)C(=O)CNC(=O)Cc1ccccc1
inactive: Potency [1] | Potency [2] | Potency [3] | Potency [4] | Potency [5]

CC1CC(=O)NN=C1c1ccc(NCC(C)(C)NCC(O)COc2cc(Cl)ccc2C#N)cc1 (stereo not given)
inactive: Potency [1] | Potency [2] | Potency [3] | Potency [4] | Potency [5]

c1ccc2occc2c1
inactive: Potency [1] | Potency [2] | Potency [3] | Potency [4] | Potency [5]

N[C@@H](Cc1cc(I)c(O)c(I)c1)C(=O)O
inactive: Potency [1] | Potency [2] | Potency [3] | Potency [4] | Potency [5]

CO[C@@]1(NC(=O)CSC[C@@H](N)C(=O)O)C(=O)N2C(C(=O)O)=C(CSc3nnnn3C)CS[C@@H]21
inactive: Potency [1] | Potency [2] | Potency [3] | Potency [4] | Potency [5]

CSCC[C@H](NC(=O)[C@H](Cc1c[nH]c2ccccc12)NC(=O)CCNC(=O)OC(C)(C)C)C(=O)N[C@@H](CC(=O)O)C(=O)N[C@@H](Cc1ccccc1)C(N)=O
inactive: Potency [1] | Potency [2] | Potency [3] | Potency [4] | Potency [5]

COC(=O)C1=C(C)NC(C)=C(C(=O)OCCc2ccc(N3CCN(C(c4ccccc4)c4ccccc4)CC3)cc2)C1c1cccc([N+](=O)[O-])c1 (stereo not given)
inactive: Potency [1] | Potency [2] | Potency [3] | Potency [4] | Potency [5]

O=C(O)CCC(=O)OC[C@@H](NC(=O)C(Cl)Cl)[C@H](O)c1ccc([N+](=O)[O-])cc1
inactive: Potency [1] | Potency [2] | Potency [3] | Potency [4] | Potency [5]

O=C(OCC(COC(=O)c1cccnc1)(COC(=O)c1cccnc1)COC(=O)c1cccnc1)c1cccnc1
inactive: Potency [1] | Potency [2] | Potency [3] | Potency [4] | Potency [5]

O=C(O)C1CCC1
inactive: Potency [1] | Potency [2] | Potency [3] | Potency [4] | Potency [5]

CCc1cccc2c(CCO)c[nH]c12
inactive: Potency [1] | Potency [2] | Potency [3] | Potency [4] | Potency [5]

COCCc1ccc(OCC2CO2)cc1 (stereo not given)
inactive: Potency [1] | Potency [2] | Potency [3] | Potency [4] | Potency [5]

N#CC1(c2ccc(F)cc2)CCC(=O)CC1
inactive: Potency [1] | Potency [2] | Potency [3] | Potency [4] | Potency [5]

CCCCN(CCCC)C(C(N)=O)c1ccc(OC)cc1 (stereo not given)
inactive: Potency [1] | Potency [2] | Potency [3] | Potency [4] | Potency [5]

[O-][n+]1cccc(/C(Cl)=N/OC[C@@H](O)CN2CCCCC2)c1
inactive: Potency [1] | Potency [2] | Potency [3] | Potency [4] | Potency [5]

CC(C)NCCCC1(C(N)=O)c2ccccc2-c2ccccc21
inactive: Potency [1] | Potency [2] | Potency [3] | Potency [4] | Potency [5]

CCCCCC1Nc2cc(C(F)(F)F)c(S(N)(=O)=O)cc2S(=O)(=O)N1 (stereo not given)
inactive: Potency [1] | Potency [2] | Potency [3] | Potency [4] | Potency [5]

Nc1ccc(O)cc1
inactive: Potency [1] | Potency [2] | Potency [3] | Potency [4] | Potency [5]

NS(=O)(=O)c1cc(C(=O)NN2C[C@H]3[C@H]4CCC(C4)[C@H]3C2)ccc1Cl
inactive: Potency [1] | Potency [2] | Potency [3] | Potency [4] | Potency [5]

CC(=O)N[C@@H](CCC(N)=O)C(=O)O
inactive: Potency [1] | Potency [2] | Potency [3] | Potency [4] | Potency [5]

O=C(O)c1ccc(OCCN2CCCCC2)cc1
inactive: Potency [1] | Potency [2] | Potency [3] | Potency [4] | Potency [5]

CCC1(c2cnc[nH]2)Cc2ccccc2C1
inactive: Potency [1] | Potency [2] | Potency [3] | Potency [4] | Potency [5]

NCCCC(N)CC(=O)NCC1NC(=O)C(CO)NC(=O)C(N)CNC(=O)C(C2CCN=C(N)N2)NC(=O)C(=CNC(N)=O)NC1=O (stereo not drawn) (H-[Dap]S[Dap](ξβ3hOrn)[ΔAla(3-NHCONH2)][X10]; lactam 1-C; configuration not given here)
inactive: activity change, negative = inhibition [1] 1.27% [at 0.593 µM] | activity change, negative = cytotoxic [2] 5.9% [at 0.594 µM] | activity change, negative = cytotoxic [3] 6.38% [at 0.597 µM] | activity change, negative = cytotoxic [4] 34.8% [at 0.597 µM] | activity change, negative = cytotoxic [5] -4.68% [at 0.597 µM]

CC[N+]1(CC)CCC(=C(c2ccccc2)c2ccccc2)C1C (stereo not given)
inactive: Potency [1] | Potency [2] | Potency [3] | Potency [4] | Potency [5]

CCCCOCCOC(=O)c1cccnc1
inactive: Potency [1] | Potency [2] | Potency [3] | Potency [4] | Potency [5]

O=C(O)CNC(=O)CNC(=O)CNC(=O)CSC(=O)c1ccccc1
inactive: Potency [1] | Potency [2] | Potency [3] | Potency [4] | Potency [5]

C[C@]12CCC(=O)C=C1CC[C@@H]1[C@@H]2[C@@H](O)C[C@@]2(C)[C@H]1CC[C@]2(O)C(=O)COC(=O)CCC(=O)O
inactive: Potency [1] | Potency [2] | Potency [3] | Potency [4] | Potency [5]

CC(C)C(=O)Nc1cccc(C2CN3CCSC3=N2)c1 (stereo not given)
inactive: Potency [1] | Potency [2] | Potency [3] | Potency [4] | Potency [5]
